Assay outcomes deposited in PubChem by National Center for Advancing Translational Sciences (NCATS).
Sampled rows, rich in hits. Any-hit rate of the full collection: about 9.2%.
ALDH1A1 inh = ALDH1A1 (human) enzyme inhibition | P00352 | Purified ALDH1A1, NADH fluorescence, propionaldehyde substrate | Potency, µM (titrated, usually from 75.3 µM), inactives show at the top dose activity, negative = inhibition, most hits filed as inhibitors | actives 7.3% (n = 220,000) | AID 1030;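 note: plate controls were no enzyme wells and a reference inhibitor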
Target sequence (P00352 whole entry, looked up): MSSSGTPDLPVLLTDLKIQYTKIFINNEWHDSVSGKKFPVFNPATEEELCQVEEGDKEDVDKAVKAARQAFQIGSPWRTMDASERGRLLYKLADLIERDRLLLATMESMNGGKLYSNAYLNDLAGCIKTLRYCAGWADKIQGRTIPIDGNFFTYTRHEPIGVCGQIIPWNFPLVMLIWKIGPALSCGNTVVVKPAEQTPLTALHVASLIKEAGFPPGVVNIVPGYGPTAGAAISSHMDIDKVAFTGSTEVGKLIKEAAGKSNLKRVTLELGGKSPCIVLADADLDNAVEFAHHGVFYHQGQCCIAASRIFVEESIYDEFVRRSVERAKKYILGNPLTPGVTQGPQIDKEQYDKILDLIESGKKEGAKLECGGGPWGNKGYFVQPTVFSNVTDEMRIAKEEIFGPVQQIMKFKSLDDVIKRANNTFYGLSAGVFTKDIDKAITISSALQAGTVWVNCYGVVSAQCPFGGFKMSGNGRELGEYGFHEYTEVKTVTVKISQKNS
HTT ATP protect = protects HTT-Q103 PC12 cells, measured by ATP | PC12 HTT-Q103 induced, cytoprotection, ATP luminescence, 40 h | Potency, µM (titrated, usually from 56.4 µM), without a hit: cytoprotection (ATP increase), usual class: activators | actives 0.14% (n = 230,000) | AID 1471; active = well fitted curve in the direction sought with a large enough effect; inconclusive = small, poorly fitted or top-dose-only effect, or another doubt; inactive = no such curve, though single readings can be large; an effect the other way counts as inactive or inconclusive; note: % of control where 0% means no effect; nearly all actives have a fitted effect of over 45% in size
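Huntington model: PC12 line, ecdysone-inducible HTTQ103 exon1–GFP, tebufenozide 100 nM. Test articles in a dose series. Endpoint luminescence from cellular ATP.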
Lamin A splicing = modulators of lamin A splicing | HeLa LMNA splicing GFP/RFP minigene ratio, 48 h | actives 0.01% (n = 200,000) | Potency, µM (titrated, usually from 46.1 µM), for the others: at the top dose ratio change, negative = inhibition, most hits filed as inhibitors; active = well fitted inhibition curve with a large enough effect in the signal ratio, with a control signal flat, not every such curve was filed as active; inconclusive = small, poorly fitted or top-dose-only effect, or effect the other way, or a change in a side signal; the % refers to the signal ratio; note: % is set by controls: 0 for no effect and ±100 for the full control effect
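S3 HeLa cells stably expressing lamin A-EGFP splicing minigene plus DsRed2, 600 cells/well, 48 h compound exposure at 37C. Laser-scanning cytometry; analysed as GFP (500-530 nm)/RFP (575-640 nm) total intensity ratio; 0.5% DMSO vehicle.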
KDM4E inh = JMJD2E (human) inhibition; B2RXH2; actives 1.6% (n = 230,000); Potency, µM (doses to about 57.1 µM), without a hit: at the top dose activity change, negative = inhibition, actives largely listed as inhibitors; AID 2147; JMJD2E catalytic domain, FDH-coupled NADH fluorescence (FDH is formaldehyde dehydrogenase);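 note: 0% = wells with enzyme and -100% = buffer wells without enzyme; nearly all actives have a fitted effect of over 50% in size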
HPGD inh = blocks human HPGD enzyme activity; P15428; purified HPGD, NADH fluorescence kinetic, PGE2 substrate; Potency, µM, without a hit: top-dose activity change, negative = inhibition, actives largely listed as inhibitors; actives 4.3% (n = 150,000); AID 894; note: % is set by controls: 0 for no effect and ±100 for the full control effect
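NADH formation kinetics: reaction with 30 uM PGE2 and 1 mM NAD+ (final), 20 nM enzyme, Tris-HCl pH 8 with Tween 20, after 15 min compound preincubation at room temperature. Fluorescence change, last versus first of five reads.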
HttQ103 aggreg = mutant huntingtin aggregation inhibition | PC12 HttQ103-GFP aggregates, Acumen cytometry, 40 h | Potency, µM (highest dose often 46.1 µM), without a hit: at the top dose activity change, negative = inhibition, actives largely listed as inhibitors | actives 1.1% (n = 220,000) | AID 1688; active = well fitted curve in the direction sought with a large enough effect; inconclusive = small, poorly fitted or top-dose-only effect, or another doubt; inactive = no such curve, though single readings can be large; an effect the other way counts as inactive or inconclusive; note: % is set by controls: 0 for no effect and ±100 for the full control effect; nearly all actives have a fitted effect of over 60% in size
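Compounds (qHTS titration) were added to PC12 cells expressing an ecdysone-driven HTT exon 1 Q103–GFP fusion after induction with 100 nM tebufenozide. Aggregate formation was measured as GFP objects in cell lysates.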
* marks the source's active call; other numbers are inactive results; ? = inconclusive; . = no result given; [ ] = remark or other dose. Unless noted, calls come from the whole dose curve; as a rule, active = well fitted inhibition curve with a large enough effect (not every such curve was filed as active); inconclusive = small, poorly fitted or top-dose-only effect, or another doubt; inactive = no such curve, though single readings can be large or run the other way. Potency is the fitted concentration of half-maximal effect.

SMILES | ALDH1A1 inh | HTT ATP protect | Lamin A splicing | KDM4E inh | HPGD inh | HttQ103 aggreg
N#C/C(=C/c1ccc(N2CCOCC2)o1)C(=O)Nc1ccccc1 | 22µM* | -11%[10 µM] | ? | -11% | . | -19%[9.22 µM]
Cn1cccc1/C=C1\SC(=S)N(NC(=O)c2ccccc2Cl)C1=O | 4% | -6%[10 µM] | 6% | 0% | -2% | 8%
Cc1ccc(-c2cc(C(=O)NCCc3ccccc3)c3ccccc3n2)cc1C | . | . | 3%[46 µM] | . | . | .
CN(c1ccc(C(=O)NCCSCc2ccco2)cc1)S(C)(=O)=O | 2.5µM* | 26% | -1% | 10% | ? | 3%
CCCCN1CCc2[nH]c(=S)[nH]c(=O)c2C1 | ? | -13%[10 µM] | -10% | -5% | ? | -4%
Cc1cc(C)nc(-n2cc(C(=O)c3cc(F)ccc3O)cn2)n1 | 10µM* | 6%[10 µM] | -12% | -4% | -13% | -18%
COc1ccc(C2/C=C\[C@H](O[Si](C)(C)C(C)(C)C)[C@H](C(C)C)CC(=O)N2Cc2ccccc2)cc1 (some centres not stated) | -3% | -18% | . | . | -13% | .
Cc1oc(-c2ccccc2)nc1C(=O)N1CCN(c2ccc(F)cc2)CC1 | -14% | 11%[10 µM] | 8%[46 µM] | 6% | . | 0%
Cc1ccc(NC(=S)/C(=C(\[O-])c2ccc(C)c([N+](=O)[O-])c2)[n+]2ccccc2)cc1C | ? | -14% | 16% | -2% | -14% | -23%
COc1cccc(C2CC(C(F)(F)F)n3ncc(C(=O)NCc4ccco4)c3N2)c1 (configuration not stated) | -3% | 1%[0.074 µM] | -7% | 1% | 20µM* | 2.8µM*
Cc1cccc(OCC(=O)Nc2nnc(-c3ccco3)s2)c1 | 32µM* | -29% | -13%[46 µM] | ? | . | ?
c1ccc2c(N3CCOCC3)nc(-c3ccncc3)nc2c1 | -5% | -26%[10 µM] | ? | -2% | -6% | ?
Cc1ccc(CCNC(=O)CN2N=C(c3ccc(C)cc3)CCC2=O)cc1 | . | . | -4%[46 µM] | . | . | .
CCc1nnc(NC(=O)Cn2c(=O)oc3ccccc32)s1 | 3% | -14% | 11% | 8% | -2% | 9%[9.22 µM]
COc1ccc(/C=C(/NC(=O)c2ccccc2)C(=O)NC2CCS(=O)(=O)C2)cc1 (configuration not stated) | ? | 16%[10 µM] | 2% | -4% | -16% | -12%
CCN=C1NN=C(c2ccc(C)cc2)CS1 | 25µM* | -11% | 10% | -8% | 28µM* | -4%
Cc1ccccc1N=C1NC(=O)/C(=C/c2cccn2C)S1 | . | 20%[10 µM] | . | -1% | . | -15%[9.22 µM]
O=C(CCCC(=O)OCC(Cl)=C(Cl)Cl)Nc1ccccc1 | -4% | 0%[10 µM] | -5% | -11% | 25µM* | 16%
COC(=O)NNC(=O)COc1ccc2ccccc2c1Br | -1% | -11%[10 µM] | -2% | -23% | 16µM* | 18%
COc1ccc(C(=O)N/N=C/c2ccccc2C(=O)O)cc1OC | . | 5%[10 µM] | . | -11% | . | -26%[9.22 µM]
OC[C@H]1O[C@@H](n2cnc3cncnc32)[C@H](O)[C@@H]1O | -3% | . | ? | 0% | -12% | .
Oc1ccc(NCc2cccc(OCc3ccc(F)cc3)c2)cc1 | ? | -9%[10 µM] | ? | -2% | . | 23%[9.22 µM]
CCSCc1nnc(SCC(=O)Nc2cccc(SC)c2)n1C | 20µM* | 23%[10 µM] | 3% | 0% | -19% | 11%
O=C(CCN1CCc2ccccc21)c1ccc2c(c1)OCCO2 | 3.2µM* | -44% | ? | -21% | -10% | ?
CSC1=C(C#N)C(c2ccccc2C)C(C#N)=C(N)N1 (configuration not stated) | 22µM* | 25%[0.074 µM] | 25% | ? | -20% | -1%[9.22 µM]
CO/N=C/c1ccc(N2CCCC2)c([N+](=O)[O-])c1 | ? | 6%[10 µM] | ? | -1% | . | 0%
S=C(Nc1ccc(Nc2ccccc2)cc1)N1CCN(c2ncccn2)CC1 | 13µM* | -7% | . | 3% | . | -5%[9.22 µM]
S=c1[nH]nc(-c2ccco2)n1/N=C/C=C/c1ccco1 | -8% | 21%[0.074 µM] | -21% | -13% | 14µM* | -5%
CC(=O)Nc1nonc1-c1nnc(SCC(=O)Nc2c(C)cccc2C)n1-c1ccccc1 | . | . | 19%[46 µM] | . | . | .
CCCCOc1ccc(CC2CCC(=O)NC2=O)cc1 (configuration not stated) | 10% | 5%[10 µM] | . | -1% | . | -2%[9.22 µM]
